Read-out in experiment [1]: Tumor necrosis factor (Homo sapiens) (UniProt P01375)
The experiment in a line: BSK_BT_xTNFa: BioMAP Diversity Plus: BT Assay for Tumor necrosis factor alpha (TNF-alpha) Biomarker Activity (AID 2284230). The following applies: primary human B cells with PBMC. Put shortly: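 Endpoint derived in the positive direction versus DMSO vehicle. Cells: B cells together with PBMC, exposed 24 h before TNF-alpha in the medium was read on the Luminex xMAP platform.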

Read-out in experiment [2]: Vascular cell adhesion molecule 1 (VCAM1), VCAM1 (gene 7412)
The experiment in a line: BSK_MyoF_VCAM1: BioMAP Diversity Plus: MyoF Assay for Vascular cell adhesion molecule 1 (VCAM1) Biomarker Activity (AID 2284231). The following applies: primary human lung fibroblasts. Put shortly:
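Primary human lung fibroblasts were dosed with test chemical for 24 h, then cell-surface VCAM-1 was measured by ELISA. Activity was fitted in the positive direction against DMSO as negative control and baseline.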

Read-out in experiment [3]: Collagen I, COL1A1 (gene 1277)
The experiment in a line: BSK_MyoF_CollagenI: BioMAP Diversity Plus: MyoF Assay for Collagen I Biomarker Activity (AID 2284238). As to conditions: primary human lung fibroblasts. In short, it runs like this:
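Human lung fibroblasts were exposed to test chemical for 24 h, then Collagen I was quantified by ELISA. Activity was fitted in the increasing direction against DMSO as the negative control and baseline.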

Read-out in experiment [4]: Collagen III, COL3A1 (gene 1281)
The experiment in a line: BSK_MyoF_CollagenIII: BioMAP Diversity Plus: MyoF Assay for Collagen III Biomarker Activity (AID 2284239). As to conditions: primary human lung fibroblasts. Put shortly:
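Human lung fibroblasts were dosed with chemicals and, 24 hours later, collagen III was measured by ELISA. Activity was fitted in the positive direction against the DMSO negative-control baseline.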

Read-out in experiment [5]: Interleukin 17F (IL17F), IL17F (gene 112744)
The experiment in a line: BSK_BT_xIL17F: BioMAP Diversity Plus: BT Assay for Interleukin 17F (IL17F) Biomarker Activity (AID 2284243). The following applies: primary human B cells with PBMC. Put shortly:
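B cell/PBMC co-culture (human primary), 24 h compound exposure; sIL-17F by Luminex xMAP; gain-of-signal fit vs DMSO baseline.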

Read-out in experiment [6]: Actin alpha 1 (ACTA1), ACTA1 (gene 58)
The experiment in a line: BSK_MyoF_ACTA1: BioMAP Diversity Plus: MyoF Assay for Actin alpha 1 (ACTA1) Biomarker Activity (AID 2284244). As to conditions: primary human lung fibroblasts. Put shortly:
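Human lung fibroblast (MyoF system) cultures dosed with test chemical; alpha-SMA measured by ELISA 24 h after dosing, normalized to DMSO control. Cytotoxicity tracked in parallel cultures by SRB total-protein staining.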

Read-out in experiment [7]: Interleukin 2 (IL2), IL2 (gene 3558)
The experiment in a line: BSK_BT_xIL2: BioMAP Diversity Plus: BT Assay for Interleukin 2 (IL2) Biomarker Activity (AID 2284245). As to conditions: primary human B cells with PBMC. In short, it runs like this:
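Human B cell plus PBMC co-culture, 24 h after chemical dosing; secreted IL-2 quantified by Luminex xMAP multiplex, fitted for signal gain against DMSO baseline.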

Read-out in experiment [8]: Basic fibroblast growth factor (bFGF), FGF2 (gene 2247)
The experiment in a line: BSK_MyoF_bFGF: BioMAP Diversity Plus: MyoF Assay for Basic fibroblast growth factor (bFGF) Biomarker Activity (AID 2284246). The following applies: primary human lung fibroblasts. In short, it runs like this:
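Human lung fibroblast cultures were dosed and measured 24 h later in 96-well format. bFGF biomarker levels quantified by ELISA, with activity fitted in the positive direction against DMSO.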

Read-out in experiment [9]: Collagen IV, COL4A1 (gene 1282)
The experiment in a line: BSK_MyoF_CollagenIV: BioMAP Diversity Plus: MyoF Assay for Collagen IV Biomarker Activity (AID 2284247). As to conditions: primary human lung fibroblasts. In short, it runs like this: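 Primary human lung fibroblasts (MyoF system) dosed 24 h; Collagen IV measured by ELISA. Activity fitted in positive direction against DMSO; cytotoxicity tracked by SRB total-protein staining in parallel cultures.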

The nature of experiment [10]: CCTE_Mundy_HCI_hNP1_Casp3_7: CCTE's Caspase-Glo 3/7 Assay in human neuroprogenitor cells for Apoptosis, Mundy Lab (AID 2284240). In short, it runs like this:
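Neuroepithelial-lineage stem cells from WA09 embryonic cells were treated with chemicals after 40–44 h of culture. Twenty-four hours later, caspase-3/7 activation was detected luminescently after a 30 min room-temperature reagent step, with DMSO as baseline.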

A short description of experiment [11]: CCTE_Mundy_HCI_hNP1_CellTiter: CCTE's Cell Titer-Glo 2 Assay in human neuroprogenitor cells for Viability, Mundy Lab (AID 2284241; active = hit-call score of the fitted dose curve at least 0.9, where 1 is the maximum). Put shortly: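 Measures ATP content in human neural progenitors derived from WA09 embryonic cells. Read-out at 26.5 hours after dosing, with DMSO serving as the negative control and baseline.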
(In general: ATP-based viability assays read luminescence as a measure of living cells.)

Read-out in experiment [12]: Monokine induced gamma interferon (MIG), CXCL9 (gene 4283)
The experiment in a line: BSK_KF3CT_MIG: BioMAP Diversity Plus: KF3CT Assay for Monokine induced gamma interferon (MIG) Biomarker Activity (AID 2284248). As to conditions: primary human keratinocytes with fibroblasts. Put shortly:
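Human keratinocyte plus foreskin fibroblast primary co-culture dosed with test chemical for 24 h; MIG level measured by ELISA and fitted in the positive direction against DMSO as baseline.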

Read-out in experiment [13]: Collagen I, COL1A1 (gene 1277)
The experiment in a line: BSK_hDFCGF_CollagenI: BioMAP Diversity Plus: hDFCGF Assay for Collagen I Biomarker Activity (AID 2284250). The following applies: primary human foreskin fibroblasts. In short, it runs like this: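 Primary human foreskin fibroblasts exposed to chemical for 24 h; Collagen I levels measured by ELISA. Cytotoxicity checked by SRB total-protein staining in parallel cultures.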

Several values for one entry are separate records, joined by “and”; a condition that tells them apart may be missing. Identical values can stand only once. Records with an inconclusive call do not appear. The source holds several records for some structures; these can differ, active in one and inactive in another. Activity calls are given as the source filed them. Rule for the calls, unless noted: active = hit-call score of the fitted dose curve at least 0.9, where 1 is the maximum; inactive = score below 0.9.

Tumor necrosis factor (Homo sapiens), sequence (P01375 whole entry, looked up): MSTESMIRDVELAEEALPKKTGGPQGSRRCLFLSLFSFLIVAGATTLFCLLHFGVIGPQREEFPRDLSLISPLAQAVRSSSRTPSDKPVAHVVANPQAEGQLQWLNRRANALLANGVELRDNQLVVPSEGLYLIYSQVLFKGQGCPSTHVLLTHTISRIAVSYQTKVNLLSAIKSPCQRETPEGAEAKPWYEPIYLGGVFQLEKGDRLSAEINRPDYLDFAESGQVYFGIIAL

Regarding `C=CC(=C)CC/C=C(\C)CCC=C(C)C`, the result in experiment [1], in experiment [2], in [3], in experiment [4], in experiment [5] and in [6] was inactive. Also, the outcome in [7], in experiment [8] and in experiment [9] was inactive.
As for `COc1cc(OC)nc(NC(=O)NS(=O)(=O)Nc2ccccc2C(=O)N(C)C)n1`, the outcome in experiment [1], in experiment [2], in experiment [3], in experiment [4], in [5] and in [6] was inactive. In addition, the result in [7], in [8] and in experiment [9] was inactive.
On to `NC(=NCCCCCCN=C(N)/N=C(\N)Nc1ccc(Cl)cc1)/N=C(\N)Nc1ccc(Cl)cc1`, for which the AC50 in experiment [1] was 8.79 µM (active); in experiment [2] it was 4.99 µM (active); in experiment [3], 1.21 µM (active); in [4], 2.24 µM (active); in [5] it was 5.34 µM (active); in [6], 4.86 µM (active). Besides, the values for the AC50 in experiment [7], in [8] and in experiment [9] were 8.05 µM (active), 9.23 µM (active) and 8.69 µM (active), respectively.
In the case of `OCC(F)(F)C(F)(F)C(F)(F)C(F)(F)C(F)(F)C(F)(F)C(F)(F)C(F)(F)C(F)(F)C(F)(F)C(F)(F)F`, the result in experiment [1], in experiment [2], in [3], in experiment [4], in [10] and in experiment [11] was inactive. For the same compound, the outcome in experiment [6], in experiment [7], in experiment [8], in experiment [9] and in experiment [12] was inactive. For the same compound, the AC50 in experiment [5] is 13.9 nM (active) and 23.8 nM (active); in [13], 42.7 nM (active) and 48.2 nM (active).
Regarding `O=P(O)(O)CCC(F)(F)C(F)(F)C(F)(F)C(F)(F)C(F)(F)C(F)(F)C(F)(F)C(F)(F)F`, the AC50 in experiment [1] is 30 µM (active). Further, the result in experiment [1], in [2], in experiment [3], in experiment [4], in experiment [10] and in experiment [11] was inactive. Besides, the result in experiment [5], in experiment [6], in [7], in experiment [8], in [9] and in experiment [12] was inactive. The outcome in experiment [13] was inactive.
As for `O=C(NO)c1ccccc1`, the AC50 in [1], in experiment [5] and in experiment [7] was 19.2 µM (active) in each case. The result in experiment [2], in experiment [3], in [4], in experiment [6], in experiment [8] and in experiment [9] was inactive.
Turning to `O=C(O)CCC(F)(F)C(F)(F)C(F)(F)C(F)(F)C(F)(F)C(F)(F)F`, in experiment [1], the AC50 was 36.5 µM (active). In addition, the outcome in experiment [1], in experiment [2], in experiment [3], in [4], in [5] and in experiment [6] was inactive. The result in [7], in experiment [8], in [9], in experiment [12] and in experiment [13] was inactive.
For `COC1=CC(=O)C[C@@H](C)[C@]12Oc1c(Cl)c(OC)cc(OC)c1C2=O`, the AC50 in [1] was 20 µM (active); in [3] it was 20 µM (active); in experiment [4] it was 3.97 µM (active). For the same compound, the outcome in experiment [2], in experiment [5], in experiment [6], in experiment [7], in [8] and in experiment [9] was inactive.
Consider `COc1cccc(O)c1`, for which the outcome in experiment [1], in [2], in experiment [3], in experiment [4], in experiment [5] and in experiment [6] was inactive. Besides, the outcome in experiment [7], in experiment [8] and in [9] was inactive.
Turning to `C=CC(=O)OCCC(F)(F)C(F)(F)C(F)(F)C(F)(F)C(F)(F)C(F)(F)C(F)(F)C(F)(F)F`, the result in experiment [1], in [2], in experiment [3], in experiment [4], in [10] and in experiment [11] was inactive. The result in experiment [5], in experiment [6], in experiment [7], in [8], in experiment [9] and in experiment [12] was inactive. In experiment [13], the outcome was inactive.

As a reminder, the AC50 is the concentration at which the activity in the assay is half-maximal.
